Results as given in PubChem BioAssay AID1159580 (chemical genetic matrix, 2015).
Values joined by “and” are separate entries in the source; they are usually repeats but may differ in a detail not shown here. Identical values can stand only once. The whole screen tested about 5,500 compounds, of which about 2,000 (36%) were called active. Roughly 18% stayed inconclusive and do not appear here. Cut-off read from the data, not from the text of the source: active = normalized growth mostly below about 0.91 (no sharp cut-off); inconclusive = no clear call, values can overlap the other calls; inactive = mostly above about 0.92. The list shows a part of the results.

Experiment: chemical genetic growth profiling, strain panel (AID 1159580);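 note: tested at 20 µM; growth read once vehicle control cultures reached saturation at 30 °C; 1 = growth at the plate median or of vehicle wells; lower values mean less growth of the strain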
Conditions: S. cerevisiae deletion strains, growth OD

Measured: normalized growth

NC(Cc1c[nH]c2ccccc12)C(=O)O (configuration not stated)
inactive: locus YAL013W, strain DEP1, active compounds read low 1 | locus YAL021C, strain ccr4, active compounds read low 1 | locus YAL026C, strain drs2, active compounds read low 1.01 | locus YAL030W, strain snc1, active compounds read low 1.02 | locus YBL061C, strain skt5, active compounds read low 1.04 | locus YBR009C, strain hhf1, active compounds read low 1 | locus YBR021W, strain FUR4, active compounds read low 1.01 | locus YBR023C, strain chs3, active compounds read low 1.02 | locus YBR171W, strain sec66, active compounds read low 1.03 | locus YBR229C, strain ROT2, active compounds read low 0.957 | locus YBR231C, strain swc5, active compounds read low 1.02 | locus YBR279W, strain paf1, active compounds read low 1.02 | locus YCL011C, strain gbp2, active compounds read low 1.02 | locus YCL016C, strain dcc1, active compounds read low 1.01 | locus YCL029C, strain bik1, active compounds read low 0.98 | locus YCL061C, strain MRC1, active compounds read low 1.01 | locus YCL069W, strain vba3, active compounds read low 1.03 | locus YCR088W, strain abp1, active compounds read low 1.02 | locus YDL005C, strain med2, active compounds read low 1.03 | locus YDL035C, strain GPR1, active compounds read low 1 | locus YDL040C, strain nat1, active compounds read low 1.03 | locus YDL074C, strain BRE1, active compounds read low 1.02 | locus YDL101C, strain DUN1, active compounds read low 0.984 | locus YDL134C, strain PPH21, active compounds read low 0.961 | locus YDL185W, strain tfp1, active compounds read low 0.986 | locus YDL192W, strain arf1, active compounds read low 0.984 | locus YDR001C, strain nth1, active compounds read low 1.04 | locus YDR069C, strain doa4, active compounds read low 1 | locus YDR101C, strain arx1, active compounds read low 0.996 | locus YDR137W, strain rgp1, active compounds read low 1.03 | locus YDR150W, strain NUM1, active compounds read low 0.965 | locus YDR159W, strain sac3, active compounds read low 1.02 | locus YDR162C, strain NBP2, active compounds read low 0.998 | locus YDR195W, strain ref2 1.02 | locus YDR297W, strain sur2, active compounds read low 1.02 | locus YDR318W, strain mcm21, active compounds read low 0.988 | locus YDR334W, strain swr1, active compounds read low 1.02 | locus YDR335W, strain msn5, active compounds read low 1.03 | locus YDR388W, active compounds read low 0.997 | locus YDR392W, strain spt3, active compounds read low 0.939 | locus YDR502C, strain sam2, active compounds read low 0.997 | locus YEL003W, strain gim4, active compounds read low 1.01 | locus YEL037C, strain rad23, active compounds read low 1.02 | locus YEL061C, strain CIN8 (second series), active compounds read low 1.02 | locus YEL061C, strain CIN8, active compounds read low 0.987 | locus YER015W, strain faa2, active compounds read low 1.02 | locus YER016W, strain bim1, active compounds read low 1.02 | locus YER110C, active compounds read low 0.98 | locus YER111C, strain swi4, active compounds read low 1.03 | locus YER155C, strain BEM2 (second series), active compounds read low 0.997 | locus YER155C, strain BEM2, active compounds read low 1.01 | locus YER167W, strain BCK2, active compounds read low 1.01 | locus YFR010W, strain ubp6, active compounds read low 1.02 | locus YGL078C, strain dbp3, active compounds read low 0.982 | locus YGL086W, strain mad1, active compounds read low 1.01 | locus YGL167C, strain pmr1, active compounds read low 1.02 | locus YGL173C, strain kem1, active compounds read low 1.03 | locus YGL227W, strain vid30, active compounds read low 1.03 | locus YGL240W, strain doc1, active compounds read low 1 | locus YGL248W, strain PDE1, active compounds read low 0.991 | locus YGL253W, strain hxk2, active compounds read low 1.01 | locus YGR078C, strain PAC10, active compounds read low 0.991 | locus YGR135W, strain pre9, active compounds read low 0.993 | locus YGR229C, strain SMI1, active compounds read low 1 | locus YGR252W, strain gcn5, active compounds read low 0.981 | locus YHR013C, strain ard1, active compounds read low 1.02 | locus YHR027C, strain rpn1, active compounds read low 1.02 | locus YHR030C, strain SLT2, active compounds read low 0.988 and 0.966 | locus YHR079C, strain IRE1 (second series), active compounds read low 0.989 | locus YHR079C, strain IRE1, active compounds read low 0.983 | locus YHR094C, strain hxt1, active compounds read low 0.988 | locus YHR129C, strain ARP1, active compounds read low 0.993 | locus YHR142W, strain chs7, active compounds read low 1.03 | locus YHR200W, strain rpn10, active compounds read low 0.995 | locus YIL066C, strain RNR3, active compounds read low 0.979 | locus YIL073C, strain SPO22, active compounds read low 1 | locus YIL125W, strain kgd1, active compounds read low 0.998 | locus YIR030C, strain dcg1, active compounds read low 0.992 | locus YJL092W, strain hpr5, active compounds read low 1.03 | locus YJL095W, strain BCK1 (second series), active compounds read low 1.02 | locus YJL095W, strain BCK1, active compounds read low 1.04 and 0.984 | locus YJL115W, strain asf1, active compounds read low 1.03 | locus YJL129C, strain trk1, active compounds read low 1.02 | locus YJL134W, strain LCB3, active compounds read low 0.987 | locus YJL154C, strain vps35, active compounds read low 1.02 | locus YJL164C, strain tpk1, active compounds read low 1 | locus YJL166W, strain qcr8, active compounds read low 1.01 | locus YJL168C, strain set2, active compounds read low 0.99 | locus YJL187C, strain SWE1 (second series), active compounds read low 0.973 | locus YJL187C, strain SWE1, active compounds read low 1.03 | locus YJR043C, strain POL32, active compounds read low 1.01 | locus YJR066W, strain TOR1, active compounds read low 0.978
